# PubChem BioAssay AID1850 (Southern Research Specialized Biocontainment Screening …, 2009)
# Among all 310,000 compounds or so, about 1,000 (0.32%) were called active. A selection follows. Potency and affinity values are given separately. Unmarked numbers belong to inactive results. How the calls were made is not given here.
# Assay: PhoP regulon inhibitors, Salmonella typhi PhoP promoter GFP reporter, confirmatory (AID 1850);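 further: 0% = induced wells with vehicle and 100% = uninduced wells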
# Conditions: fluorescence, 4 h, at 50 µM, active compounds read high
row,Structure (SMILES),inhibition
1,Cc1cccc(OCc2nnc3n2CCCCC3)c1,-4.01%
2,CCOC(=O)N1CCN(S(=O)(=O)c2ccc(C(=O)Nc3nnc(CSC)o3)cc2)CC1,-31.1%
3,CC(OC(=O)c1ccccc1Nc1ccc(SC(F)F)cc1)C(N)=O (stereo not drawn),-1.22%
4,C#CCOCCOCCOCCNc1nc(N2CCN(C(=O)CCCCCCCCCCNC(=O)[C@H]([C@@H](C)CC)n3cc(CCCCN=C(N)N)nn3)CC2)nc(N2CCN(C(=O)CCCCCCCCCCNC(=O)[C@H](CO)n3cc(CCCSC)nn3)CC2)n1,0.56%
5,C#CCOCCOCCOCCNc1nc(N2CCN(C(=O)CCCCCCCCCCNC(=O)[C@@H](CCSC)n3cc(CCO)nn3)CC2)nc(N2CCN(C(=O)CCCCCCCCCCNC(=O)[C@H](CO)n3cc(CCCCCN)nn3)CC2)n1,14.1%
6,C#CCOCCOCCOCCNc1nc(N2CCN(C(=O)CCCCCCCCCCNC(=O)[C@@H](CCSC)n3cc(CCO)nn3)CC2)nc(N2CCN(C(=O)CCCCCCCCCCNC(=O)[C@H](CCC(=O)O)n3cc(CCCCCN)nn3)CC2)n1,1.19%
7,C#CCOCCOCCOCCNc1nc(N2CCN(C(=O)CCCCCCCCCCNC(=O)[C@@H](CCSC)n3cc(CCO)nn3)CC2)nc(N2CCN(C(=O)CCCCCCCCCCNC(=O)[C@H](CCSC)n3cc(CCO)nn3)CC2)n1,2.16%
8,CC(=O)Oc1ccc(C(=O)Nc2cc(C)on2)cc1,3.46%
9,Nc1cccc(C(=O)N/N=C/c2ccsc2)c1,-10.7%
10,NC(=S)N=Nc1c(O)[nH]c2ccccc12,-2.48%
11,N=C(N)N=Nc1c(O)[nH]c2ccc(Br)cc12,-13.7%
12,Oc1[nH]c2ccc(Br)cc2c1N=NC(=S)Nc1ccc(F)cc1,14.4%
13,O=C(N=Nc1c(O)[nH]c2ccccc12)c1ccc(CN2CCOCC2)cc1,8.21%
14,COc1ccc(C(=O)C(Cc2cc(C(C)=O)ccc2OC)N2CCCC2)cc1 (stereo not drawn),-6.51%
15,O=C(Nc1cccc(S(=O)(=O)N2CCOCC2)c1)c1cnccn1,-6.33%
16,Cn1c(-c2ccc(F)cc2)cnc1NCc1cccc([N+](=O)[O-])c1,9.25%
17,Fc1ccc(Nc2nc(N3CCOCC3)nc(N3CCOCC3)n2)cc1,4.25%
18,COc1ccc(N2CCN(c3nc(Cl)nc(Nc4ccc(F)cc4)n3)CC2)cc1,-8.76%
19,CCCOc1cc2c(C#N)c(N3CCCC3)nc(N)c2c(N)n1,1.34%
20,N#Cc1c(N)c(C#N)c(-c2ccc3c(c2)OCO3)c2c1CCCC2,-3.29%
21,Nc1ncc(-c2ccc([N+](=O)[O-])cc2)cn1,4.2%
22,O=[N+]([O-])c1ccc(-c2cnc[nH]2)cc1,1.02%

row,Structure (SMILES),inhibition
1,Nc1c(-c2ccc(Cl)cc2)cnc2ncnn12,8.81%
2,Nc1ncncc1-c1ccc2ccccc2c1,-7.33%
3,COc1ccc2cc(C(=O)C3CCCN(C(=O)c4cnccn4)C3)ccc2c1 (stereo not drawn),8.69%
4,CCc1ccccc1NC1=NCC(=O)N1C1CCCC1,0.33%
5,COc1ccc(Nc2nc(C)cc(C)c2C#N)c(OC)c1,-0.58%
6,COc1ccccc1CNC(=O)C1CCCN(S(C)(=O)=O)C1 (stereo not drawn),-3.93%
7,CCOC(=O)c1ccc(NC(=S)NCc2ccccc2)cc1,4.39%
8,Cc1ccc(S(=O)(=O)N2CCN(S(=O)(=O)c3cccs3)CC2)cc1,-0.13%
9,CCOc1ccc(NC(=O)CSc2nnc(-c3ccncc3)n2CC2CCCO2)cc1 (stereo not drawn),-0.03%
10,CCNC(=O)NCCNC(=O)c1cc(OCC(F)(F)F)ccc1OCC(F)(F)F,1.77%
11,O=C(c1ccc(-n2cncn2)c([N+](=O)[O-])c1)N1CCN(S(=O)(=O)c2ccc(F)c(F)c2)CC1,9.27%
12,COc1ccc(C(=O)NNC(=S)NC(=O)c2ccco2)cc1,5.07%
13,CCC(=O)NC(=S)NNC(=O)c1ccc(OC)cc1,18.2%
14,CCCOc1ccc(C(=O)NNC(=S)NC(=O)c2cccs2)cc1,19.7%
15,Cc1ccc(C(=O)NNC(=S)NC(=O)c2ccco2)cc1,-11.8%
16,O=C(NNC(=S)NC(=O)c1ccc(Br)cc1)c1ccc([N+](=O)[O-])cc1,0.22%
17,CCCOc1ccc(C(=O)NNC(=S)NC(=O)c2ccccc2)cc1,2.22%
18,CCCCC(=O)NC(=S)NNC(=O)c1ccc(OC)cc1,-8.34%
19,C=C(C)CNC(=S)NNC(=O)c1ccc(Br)cc1,-8.67%
20,O=C(Nc1nc(-c2ccccc2Cl)cs1)c1cccnc1,3.73%
21,CC(C)(C)c1cc(OC(=O)c2ccccc2F)ccc1O,-1%
22,CC(=O)NC(=S)Nc1cc(C(F)(F)F)ccc1N1CCOCC1,-8.24%

row,Structure (SMILES),inhibition
1,CCC1(C)SC(NC(C)=O)=NN1C(C)=O (stereo not drawn),-7.92%
2,Cc1cc(=O)[nH]c(N/N=C/c2cccc(Br)c2)n1,5.33%
3,Cc1onc(-c2ccccc2)c1C(=O)OCC(=O)N(CC(C)C)c1c(N)n(Cc2ccccc2)c(=O)[nH]c1=O,0.02%
4,Cc1ccsc1C1CC(=O)Nc2ccccc2S1 (stereo not drawn),3.75%
5,CCN(CC(=O)NCc1ccc(Cl)cc1)C(=O)CCc1ccccc1,8.65%
6,c1ccc(CN2CCN(C(c3ccccc3)c3nnnn3Cc3ccccc3)CC2)cc1 (stereo not drawn),-8.11%
7,COc1cc(N)c(Cl)cc1C(=O)OCC(=O)N1CCCC1,-3.7%
8,CCC(=O)NC(=S)NNC(=O)c1ccc(O)cc1,-2.12%
9,C=CCNC(=S)NNC(=O)c1ccc(OCCC)cc1,0.33%
10,CSc1ncccc1C(=O)N1CCCC(C(=O)c2ccc3ccccc3c2)C1 (stereo not drawn),0.25%
11,Cc1cc(C(C)(C)C)ccc1OCCN(C)C,-2.78%
12,Cc1cc(C(C)(C)C)ccc1OCCOCCN1CCCC1,-9.74%
13,C[N+](C)(CCOc1ccccc1)Cc1ccccc1 (tested in a mixture with another compound),-4.3%
14,CC(C)(C)c1ccc(OCCNCc2ccccc2)cc1,3.96%
15,N/C(=N/[N+](=O)[O-])N1CCN(C(=O)c2ccc(Cl)cc2)CC1,9.05%
16,O=C(NC1CCS(=O)(=O)C1)c1ccc(-c2ccc(Br)cc2)o1 (stereo not drawn),-6.5%
17,O=C(NCCc1ccccc1Cl)c1ccc2nc3ccccc3c(=O)n2c1,-1.95%
18,CCOC(=O)COc1cc([N+](=O)[O-])cc2cccnc12,1.87%
19,O=[N+]([O-])c1ccc(Sc2cccc3cccnc23)cc1,-0.7%
20,CC(C)N=C(N)N=C(N)Nc1ccc(Cl)cc1,28.9%
21,NC(N)=NC(=S)Nc1ccc(Cl)cc1,18.1%
22,COc1ccc(C(=O)N/C(=C\c2ccco2)C(=O)NC2CCS(=O)(=O)C2)cc1 (stereo not drawn),-6.19%

row,Structure (SMILES),inhibition
1,O=C(Nc1nnc(C2=COCCO2)o1)c1cccc(C(F)(F)F)c1,-4.95%
2,COc1cccc(C(=O)Nc2nnc(-c3cccs3)o2)c1,17.3%
3,O=C(Nc1nnc(-c2cccs2)o1)c1ccco1,9.01%
4,CN(C)S(=O)(=O)c1ccc(C(=O)Nc2nnc(-c3cccs3)o2)cc1,-4%
5,N#Cc1ccc(C(=O)Nc2nnc(-c3cccs3)o2)cc1,21.1%
6,O=C(Nc1nnc(-c2cccs2)s1)c1cccc(F)c1,-2.5%
7,Cc1cc(C(=O)COC(=O)c2nc3nccc(C)n3n2)c(C)n1CC1CCCO1 (stereo not drawn),-1.82%
8,COCCn1c(CCC(=O)O)ccc1-c1cccs1,3.14%
9,O=C(O)c1ccccc1-n1c(-c2ccccc2)cc2c1CCCC2=O,-1.82%
10,CC(C)CC1Nc2ccc(C(=O)NCc3ccc4c(c3)OCO4)cc2NC1=O (stereo not drawn),1.92%
11,Cc1nccn1Cc1ccccc1,9.82%
12,COc1ccc(Cl)cc1NC(=S)NCCc1ccc(S(N)(=O)=O)cc1,1.57%
13,CN(Cc1ccccc1)C(=O)c1cccnc1,-2.03%
14,CCOC(=O)c1ccc(NC(=O)c2cn(-c3ccccc3)nc2-c2ccncc2)cc1,3.68%
15,CN(C)[C@@H]1C(=O)C(C(N)=O)=C(O)[C@@]2(O)C(=O)C3=C(O)c4c(O)cccc4[C@@](C)(O)[C@H]3C[C@@H]12,-2.82%
16,CN(C)[C@@H]1C(=O)C(C(N)=O)=C(O)[C@@]2(O)C(=O)C3=C(O)c4c(O)cccc4[C@@](C)(O)[C@H]3[C@H](O)[C@@H]12,5.02%
17,CN(C)[C@@H]1C(=O)C(C(N)=O)=C(O)[C@@]2(O)C(=O)C3=C(O)c4c(O)ccc(Cl)c4[C@@](C)(O)[C@H]3C[C@@H]12,4.13%
18,CN(C)[C@@H]1C(=O)C(C(=O)NCN2CCCC2)=C(O)[C@@]2(O)C(=O)C3=C(O)c4c(O)cccc4[C@@](C)(O)C3CC12 (stereo partly drawn),-8.43%
19,COC(=O)C1=C(C)N(Cc2ccco2)C(=O)N[C@H]1c1ccccc1,-5.63%
20,Cc1cccc(OCc2nnc(SCC(=O)c3ccccc3)o2)c1,5.39%
21,O=C(c1ccc(-n2cncn2)c([N+](=O)[O-])c1)N1CCN(S(=O)(=O)c2c(F)cccc2F)CC1,-3.76%
22,O=C(N/N=C/c1cccc(C(F)(F)F)c1)c1ccccc1O,1.04%
